According to PubChem BioAssay:
Calls of active or inactive are those of the source. Unless noted, the rule behind the calls is not given here.

How the values were obtained:
[1] = A549 cell viability effects, profiling panel, calcein-AM fluorescence, 48 h, basal (AID 1162); settings: higher = more signal; note: test concentration not given here
[2] = adipocyte viability effects, profiling panel, cell-based, 3T3-L1 adipocytes, calcein-AM fluorescence, 48 h, basal (AID 1163); settings: 3T3-L1 adipocytes viability, higher = more signal; note: test concentration not given here
[3] = HepG2 cell viability effects, profiling panel, calcein-AM fluorescence, 48 h, basal (AID 1164); settings: higher = more signal; note: test concentration not given here
[4] = MM1S cell viability effects, profiling panel, calcein-AM fluorescence, 48 h, basal (AID 1165); settings: higher = more signal;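 note: viability of MM1S multiple myeloma cells under basal unstimulated conditions; test concentration not given here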
[5] = basal RPMI8226 viability, no added stimulus, profiling panel, cell-based, calcein-AM fluorescence, 48 h, PK04 Diversity Set (AID 1166); settings: RPMI8226 myeloma viability, higher = more signal;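 note: cells grown under basal conditions without added stimulus; test concentration not given here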
[6] = basal HepG2 mitochondrial membrane potential changes, profiling panel, cell-based, JC-1 fluorescence, 24 h, 100 nL compound (AID 1167); settings: higher = more signal; note: test concentration not given here
[7] = basal 3T3-L1 adipocyte mitochondrial potential changes, profiling panel, cell-based, JC-1 fluorescence, 3T3-L1 adipocytes, 24 h, 100 nL compound (AID 1168); settings: JC-1 mitochondrial fluorescence, higher = more signal, called active from +8 up or from −8 down; note: test concentration not given here
[8] = basal RPMI8226 mitochondrial membrane potential changes, profiling panel, cell-based, JC-1 fluorescence, 24 h, 100 nL compound (AID 1169); settings: RPMI8226 myeloma, JC-1 mitochondrial potential fluorescence, higher = more signal; note: test concentration not given here
[9] = basal MM1S mitochondrial membrane potential changes, profiling panel, cell-based, JC-1 fluorescence, 24 h, 100 nL compound (AID 1170); settings: higher = more signal; note: test concentration not given here
[10] = A549 lung cancer cell viability effects, profiling panel, resazurin fluorescence, 24 h, PK04 Diversity Set (AID 1171); settings: higher = more signal, called active from +8 up or from −8 down; note: test concentration not given here
[11] = HepG2 liver cancer cell viability effects, profiling panel, resazurin fluorescence, 24 h, PK04 Diversity Set (AID 1172); settings: higher = more signal; note: test concentration not given here
[12] = basal S. cerevisiae growth modulation, no modifier, primary screen, OD600, strain BY4716, 24 h, basal condition (AID 1173); settings: OD600, 24 h, higher = more signal, called active from +8 up or from −8 down
[13] = MM1S myeloma cell viability, profiling panel, resazurin fluorescence, basal, 24 h, PK04 Diversity Set (AID 1174); settings: higher = more signal, called active from +8 up or from −8 down;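 note: MM1S multiple myeloma cell line; test concentration not given here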
[14] = biological target: Dihydroorotate dehydrogenase (quinone), mitochondrial (Plasmodium falciparum (isolate 3D7)) (UniProt Q08210); assay: PfDHODH enzyme inhibitors, primary screen, biochemical, C-terminal His tag, absorbance 600 nm (AID 1175); settings: DCIP absorbance 600 nm, higher = more signal, called active from +8 up or from −8 down;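 note: recombinant parasite enzyme with a five histidine tag at its C terminus; test concentration not given here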
Dihydroorotate dehydrogenase (quinone), mitochondrial (Plasmodium falciparum (isolate 3D7)), sequence (Q08210 whole entry, looked up): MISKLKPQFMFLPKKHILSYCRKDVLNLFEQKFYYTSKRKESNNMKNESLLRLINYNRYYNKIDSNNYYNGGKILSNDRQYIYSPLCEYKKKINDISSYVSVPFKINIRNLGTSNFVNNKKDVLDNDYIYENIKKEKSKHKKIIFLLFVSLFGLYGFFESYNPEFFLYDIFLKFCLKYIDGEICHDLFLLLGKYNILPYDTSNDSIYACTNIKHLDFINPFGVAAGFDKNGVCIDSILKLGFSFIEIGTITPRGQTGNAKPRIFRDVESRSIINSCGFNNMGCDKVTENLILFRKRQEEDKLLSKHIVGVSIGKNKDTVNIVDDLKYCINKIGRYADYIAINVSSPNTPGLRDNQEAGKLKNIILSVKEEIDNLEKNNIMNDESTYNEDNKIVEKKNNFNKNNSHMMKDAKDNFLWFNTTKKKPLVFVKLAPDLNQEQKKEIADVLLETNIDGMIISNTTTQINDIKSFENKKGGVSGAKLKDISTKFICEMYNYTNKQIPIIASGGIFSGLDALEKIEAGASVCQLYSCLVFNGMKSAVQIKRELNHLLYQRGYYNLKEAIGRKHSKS

[15] = P. aeruginosa biofilm formation inhibitors, primary screen, strain PAO1, LB-PBS medium, absorbance 600 nm (AID 1176); note: test concentration not given here; settings: P. aeruginosa PAO1 growth/biofilm, A600, 12 h; higher = more signal
[16] = S. cerevisiae RM11-1a growth modifiers, primary screen, strain RM11-1a, OD600, basal, 24 h (AID 1177); settings: OD600, 24 h, higher = more signal, called active from +8 up or from −8 down;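 note: cultures grown under basal conditions with no added stressor; test concentration not given here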
[17] = E. coli acrAB mutant growth effects, primary screen, E. coli filamentation inducers, strain DRC39, OD650, 24 h (AID 1178); settings: higher = more signal, called active from +8 up or from −8 down;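 note: growth measured as culture turbidity by optical density at 650 nm; test concentration not given here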
[18] = E. coli acrAB mutant growth effects, primary screen, E. coli filamentation inducers, strain DRC39, OD650, 48 h (AID 1179);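 note: screen aims at cell division blockers that make cells filament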; settings: E. coli DRC39 delta-acrAB growth, higher = more signal, called active from +8 up or from −8 down
[19] = RPMI8226 myeloma cell viability, profiling panel, resazurin fluorescence, basal, 24 h, PK04 Diversity Set (AID 1180); settings: higher = more signal;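 note: RPMI8826 multiple myeloma cell line at 5000 cells per well; test concentration not given here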
[20] = biological target: E3 ubiquitin-protein ligase XIAP (Homo sapiens) (UniProt P98170); assay: XIAP binders, primary screen, biophysical, small-molecule microarray, fluorescence 635 nm (AID 1181); settings: small-molecule microarray binding, higher = more signal;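 note: score merges 667 nm emission and signal to noise over triplicate slides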
E3 ubiquitin-protein ligase XIAP (Homo sapiens), sequence (P98170 whole entry, looked up): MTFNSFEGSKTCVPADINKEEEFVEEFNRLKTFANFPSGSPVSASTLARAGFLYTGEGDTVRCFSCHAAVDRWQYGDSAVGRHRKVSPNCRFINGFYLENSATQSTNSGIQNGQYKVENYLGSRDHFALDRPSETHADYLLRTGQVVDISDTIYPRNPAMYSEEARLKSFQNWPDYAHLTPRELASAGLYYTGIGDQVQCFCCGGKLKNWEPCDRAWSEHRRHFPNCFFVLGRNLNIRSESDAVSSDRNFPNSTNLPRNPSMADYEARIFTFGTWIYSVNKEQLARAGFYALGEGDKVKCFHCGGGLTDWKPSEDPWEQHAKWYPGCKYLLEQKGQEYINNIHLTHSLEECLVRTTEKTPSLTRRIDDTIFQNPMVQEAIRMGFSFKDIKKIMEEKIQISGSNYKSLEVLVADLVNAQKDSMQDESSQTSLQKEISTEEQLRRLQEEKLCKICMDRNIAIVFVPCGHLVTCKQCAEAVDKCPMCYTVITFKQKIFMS

In the case of `CCN(CC)c1ccc(N2CC=CC34O[C@@H]5/C=C\CCC(C)OC(=O)C5[C@H]3C(=O)N(C(C)CO)[C@@H]4C2=O)cc1` (stereo not given in full), the z-score [1] is reported as -0.0588, the z-score [2] is reported as -1.03 and the z-score [3] is reported as 1.48. The z-score [4] was 0.86, the z-score [5] was 0.388 and the z-score [6] was 1.16. For the same compound, the z-score [7] was 0.0645 (inactive), the z-score [8] was -0.616 and the z-score [9] was -0.585. For the same compound, the z-score [10] was -0.0052 (inactive), the z-score [11] was 0.958 and the z-score [12] was -0.893 (inactive). For the same compound, the z-score [13] was 0.259 (inactive), the composite z-score [14] was 0.881 (inactive) and the z-score [15] was -1.28 (inactive). For the same compound, the z-score [16] was 0.507 (inactive), the z-score [17] was 0.966 (inactive) and the z-score [18] was 1.39 (inactive). The z-score [19] was 0.0809 and the composite z-score [20] was 0.0727.
`CO[C@H]1O[C@H](CO)[C@@H](OC(=O)Nc2ccc(C#N)cc2)[C@@H]2OC(=O)[C@H](Cc3cccc(Br)c3)C/C=C/C[C@@H](Cc3cccc(Br)c3)C(=O)O[C@@H]12` gave a z-score [1] of 1.31, a z-score [2] of 0.685 and a z-score [3] of 1.29. The z-score [4] was -1.71, the z-score [5] was -0.487 and the z-score [6] was 1.73. The z-score [7] was 1.74 (inactive), the z-score [8] was -0.579 and the z-score [9] was -0.935. The z-score [10] was -2.28 (inactive), the z-score [11] was -1.39 and the z-score [12] was -0.253 (inactive). For the same compound, the z-score [13] was -3.14 (inactive), the composite z-score [14] was -0.631 (inactive) and the z-score [15] was 1.23 (inactive). For the same compound, the z-score [16] was 0.99 (inactive), the z-score [17] was 0.295 (inactive) and the z-score [18] was 0.432 (inactive). For the same compound, the z-score [19] was -2.37 and the composite z-score [20] was -0.355.
Work on `C=C(COC)/C(=C/C[C@@H](OC(C)=O)c1ccc(CO)o1)c1cc(C(=O)OC)ccc1OC` yielded a z-score [1] of -0.109, a z-score [2] of -0.461 and a z-score [3] of 0.322. For the same compound, the z-score [4] was -0.425, the z-score [5] was -0.0799 and the z-score [6] was 0.0492. The z-score [7] was 0.208 (inactive), the z-score [8] was -0.726 and the z-score [9] was -0.927. The z-score [10] was 0.072 (inactive), the z-score [11] was -0.0453 and the z-score [12] was 0.196 (inactive). For the same compound, the z-score [13] was -0.216 (inactive), the composite z-score [14] was -0.0894 (inactive) and the z-score [15] was 0.637 (inactive). For the same compound, the z-score [16] was 0.317 (inactive), the z-score [17] was 0.65 (inactive) and the z-score [18] was 0.638 (inactive). It also gave a z-score [19] of 0.205 and a composite z-score [20] of -0.173.
With `Cc1ccc([C@H]2C(C(=O)O)=C[C@@H](C(C)(C)C)N2S(=O)(=O)c2ccc(C)cc2)cc1` the z-score [1] was -0.728, the z-score [2] was -0.85 and the z-score [3] was -0.338. For the same compound, the z-score [4] was 0.0315, the z-score [5] was -0.4 and the z-score [6] was -0.892. The z-score [7] was -0.38 (inactive), the z-score [8] was -0.0701 and the z-score [9] was -1.19. For the same compound, the z-score [10] was -0.654 (inactive), the z-score [11] was -0.553 and the z-score [12] was -0.405 (inactive). The z-score [13] was -0.648 (inactive), the composite z-score [14] was -0.241 (inactive) and the z-score [15] was 0.353 (inactive). The z-score [16] was -0.0566 (inactive), the z-score [17] was -1.36 (inactive) and the z-score [18] was -0.387 (inactive). For the same compound, the z-score [19] was -2.49 and the composite z-score [20] was 0.193.
For `O=C(N1CCOCC1)[C@@]1(CCS(=O)(=O)c2ccccc2)N=C(c2ccc(OCCCO)cc2)O[C@H]1c1ccccc1`, the z-score [1] was 0.723, the z-score [2] was -0.614 and the z-score [3] was 0.491. It also gave a z-score [4] of 0.201, a z-score [5] of 0.614 and a z-score [6] of 0.271. For the same compound, the z-score [7] was -0.277 (inactive), the z-score [8] was -0.489 and the z-score [9] was -0.617. The z-score [10] was -0.223 (inactive), the z-score [11] was -0.285 and the z-score [12] was 1.24 (inactive). The z-score [13] was -0.986 (inactive), the composite z-score [14] was 0.225 (inactive) and the z-score [15] was 1.02 (inactive). For the same compound, the z-score [16] was 0.0235 (inactive), the z-score [17] was 0.0835 (inactive) and the z-score [18] was 0.0231 (inactive). It also gave a z-score [19] of -1.09 and a composite z-score [20] of 0.3.
With `COC(=O)[C@@]1(Cc2ccc(F)cc2)[C@H]2c3cc(C(=O)N(C)C)n(Cc4c(CO)[nH]cc(C)c4=O)c3C[C@H]2CN1C(=O)c1ccccc1` the z-score [1] was -0.108, the z-score [2] was 0.837 and the z-score [3] was -0.554. It also gave a z-score [4] of -1.33, a z-score [5] of -0.372 and a z-score [6] of -0.3. For the same compound, the z-score [7] was -0.91 (inactive), the z-score [8] was -0.00352 and the z-score [9] was -0.895. The z-score [10] was -1.42 (inactive), the z-score [11] was -1.03 and the z-score [12] was 0.966 (inactive). For the same compound, the z-score [13] was -1.72 (inactive), the composite z-score [14] was -0.244 (inactive) and the z-score [15] was 1.79 (inactive). For the same compound, the z-score [16] was 0.986 (inactive), the z-score [17] was -0.0892 (inactive) and the z-score [18] was -1.36 (inactive). It also gave a z-score [19] of -0.932 and a composite z-score [20] of 0.0153.
`C[C@]1(C(=O)O)c2ccccc2C(=O)N(Cc2ccc(OC(F)(F)F)cc2)[C@H]1c1ccc(CO)cc1` showed a z-score [1] of 0.0055, a z-score [2] of 0.755 and a z-score [3] of -0.167. The z-score [4] was -0.24, the z-score [5] was -1.48 and the z-score [6] was 0.248. For the same compound, the z-score [7] was -1.18 (inactive), the z-score [8] was -0.0611 and the z-score [9] was 0.057. The z-score [10] was 0.244 (inactive), the z-score [11] was 0.0448 and the z-score [12] was -0.847 (inactive). The z-score [13] was 0.0944 (inactive), the composite z-score [14] was -0.295 (inactive) and the z-score [15] was 0.0993 (inactive). The z-score [16] was -0.475 (inactive), the z-score [17] was 0.248 (inactive) and the z-score [18] was -0.0775 (inactive). The z-score [19] was 0.441 and the composite z-score [20] was 0.265.
`COc1ccc(C(O)C2C=CC3C(=O)N(c4ccccc4)C(=O)C3N2Nc2ccccc2F)cc1` (stereo not given) showed a z-score [1] of -0.775, a z-score [2] of 0.406 and a z-score [3] of -0.596. For the same compound, the z-score [4] was -0.808, the z-score [5] was -2.08 and the z-score [6] was -0.334. The z-score [7] was -0.149 (inactive), the z-score [8] was -0.288 and the z-score [9] was -0.855. For the same compound, the z-score [10] was 0.21 (inactive), the z-score [11] was -0.229 and the z-score [12] was -0.359 (inactive). For the same compound, the z-score [13] was -0.0646 (inactive), the composite z-score [14] was -0.0377 (inactive) and the z-score [15] was 0.987 (inactive). For the same compound, the z-score [16] was -0.687 (inactive), the z-score [17] was -0.548 (inactive) and the z-score [18] was -0.869 (inactive). For the same compound, the z-score [19] was 0.435 and the composite z-score [20] was 0.483.
`COc1ccc(C(O)C2C=CC3C(=O)N(c4ccccc4)C(=O)C3N2Nc2ccc(C(C)C)cc2)c2ccccc12` (stereo not given) gave a z-score [1] of 0.181, a z-score [2] of -0.946 and a z-score [3] of 0.301. It also gave a z-score [4] of -0.419, a z-score [5] of 0.129 and a z-score [6] of -0.783. The z-score [7] was 0.0228 (inactive), the z-score [8] was -0.293 and the z-score [9] was -0.154. The z-score [10] was -0.64 (inactive), the z-score [11] was -2.57 and the z-score [12] was -1.62 (inactive). For the same compound, the z-score [13] was -0.871 (inactive), the composite z-score [14] was 0.183 (inactive) and the z-score [15] was 1.8 (inactive). For the same compound, the z-score [16] was 0.427 (inactive), the z-score [17] was 0.0571 (inactive) and the z-score [18] was 0.313 (inactive). The z-score [19] was -0.208 and the composite z-score [20] was 0.349.
